Assay outcomes: PubChem BioAssay, several laboratories
PTPN22 inh 2 – PTPN22 phosphatase inhibitors, primary screen, biochemical, DiFMUP fluorescence, 2 µM. Tyrosine-protein phosphatase non-receptor type 22 (Homo sapiens), Q9Y2R2. recombinant LYP catalytic domain. inhibition, % at 2 µM. hit rate 0.21% among 96,000. AID 640, 2007;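 active means inhibition at 2 µM at or above a set limit, the screen mean plus 3 SD, cut at about 24% in these data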;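 further: 0% = DMSO with enzyme and 100% = enzyme fully blocked by orthovanadate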
Target sequence (Q9Y2R2 whole entry, looked up, the tested form may be a part): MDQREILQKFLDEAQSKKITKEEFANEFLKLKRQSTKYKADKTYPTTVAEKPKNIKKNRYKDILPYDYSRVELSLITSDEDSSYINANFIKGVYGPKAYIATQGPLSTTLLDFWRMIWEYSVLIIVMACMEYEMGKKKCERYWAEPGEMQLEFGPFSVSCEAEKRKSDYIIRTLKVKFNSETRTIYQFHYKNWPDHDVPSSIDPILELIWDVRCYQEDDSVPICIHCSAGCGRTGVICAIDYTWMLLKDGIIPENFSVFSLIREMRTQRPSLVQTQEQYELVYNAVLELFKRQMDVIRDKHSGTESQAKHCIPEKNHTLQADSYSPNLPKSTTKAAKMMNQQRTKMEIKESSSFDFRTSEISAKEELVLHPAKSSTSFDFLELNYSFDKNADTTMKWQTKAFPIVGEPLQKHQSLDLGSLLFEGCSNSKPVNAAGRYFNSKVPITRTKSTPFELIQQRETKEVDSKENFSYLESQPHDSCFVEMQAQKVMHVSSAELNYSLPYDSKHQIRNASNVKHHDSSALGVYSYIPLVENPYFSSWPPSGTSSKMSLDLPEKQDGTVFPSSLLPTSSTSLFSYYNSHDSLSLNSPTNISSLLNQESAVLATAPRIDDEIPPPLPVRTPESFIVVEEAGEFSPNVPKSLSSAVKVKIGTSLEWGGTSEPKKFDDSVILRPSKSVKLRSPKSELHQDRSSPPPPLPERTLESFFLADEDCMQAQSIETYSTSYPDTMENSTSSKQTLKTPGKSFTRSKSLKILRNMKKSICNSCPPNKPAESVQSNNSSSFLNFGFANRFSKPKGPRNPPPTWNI
PTPN22 act – LYP phosphatase activators, primary screen, biochemical, DiFMUP fluorescence, 2 µM; recombinant LYP; 0 = plate median, 100 = signal doubled; Tyrosine-protein phosphatase non-receptor type 22 (Homo sapiens), Q9Y2R2; hit rate 0.11% among 96,000; activation, % at 2 µM;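 active means activation at 2 µM above a set limit, the mean plus 5 SD, cut at about 37% in these data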
Measles CPE – compounds protecting cells from measles virus cytopathic effect, primary screen, measles RdRp inhibitor project, single point, MLSMR library, absorbance | Measles virus-infected cells, CPE protection | protection (pct of control), % at 4 µM | AID 841, 2007 | hit rate 1.5% among 140,000; in the data active means protection mostly above about 24%, no sharp cut-off; inactive means mostly below about 26%
Active calls of the source: *; . = not tested or not shown. An excerpt weighted towards active compounds, which were near 1.7% of everything screened.

SMILES	PTPN22 inh 2	PTPN22 act	Measles CPE
COC(=O)c1cc(Br)c(=O)n(Cc2ccc(C(=O)O)cc2)c1	8	-7	32*
O=C(CCc1nc2ccccc2c(=O)[nH]1)Nc1ccc(Cl)c(Cl)c1	.	.	31*
O=C(Nc1cccc(-n2cnnn2)c1)c1ccco1	-3	2	9
O=Nc1ccc(NOC(=O)c2ccccc2Br)cc1	.	.	28*
N#Cc1c(Nc2ccccc2)sc(C(=O)c2ccccc2)c1N	-1	5	68*
COCCn1c(-c2ccc(OC)cc2)cnc1N	.	.	11
Cc1cc(-c2csc(N)n2)c(C)n1CCC(C)C	28*	-29	7
COC(=O)C1=C(NC(=O)CCCCl)CCS1	.	.	50*
O=C1CC(c2ccc(Cl)cc2)n2nc(N3C(=O)CCC3=O)nc2N1 (stereo not given)	-5	1	5
COc1ccc(OC)c(C2C3=C(CC(C)(C)CC3=O)Nc3nnnn32)c1 (stereo not given)	.	.	31*
COC(=O)c1ccccc1NC(=S)NC(=O)c1ccc2ccccc2c1	.	.	4
COc1ccc2oc(=O)c(-c3csc(Nc4ccc(O)cc4)n3)cc2c1	.	.	7
Cc1cc(/C=C2/C(=O)N(C)C(=S)N2C)c(C)n1C1CC1	.	.	17
Cc1c(NS(=O)(=O)c2cccc3nsnc23)c(=O)n(-c2ccccc2)n1C	.	.	7
Cc1ccc(-c2cc(C(F)(F)F)c(C#N)c(SCCC#N)n2)o1	-1	1	0
Cc1ccc(OCCCN(C)C)c(Br)c1	-12	10	24
Cc1ccc(-c2nnc(COc3cccc(-n4cnnn4)c3)o2)cc1	-5	3	4
O=C(O)CSc1nnc(-c2ccc3c(c2)OCO3)o1	-13	14	4
O=C(NNC(=O)c1ccccc1Br)c1ccc(Cl)c(Cl)c1	5	-3	4
O=C(Cc1ccccc1)NCc1ccc2c(c1)OCO2	6	-4	6
O=C(CN(C(=O)C1CSC(=O)C1)c1ccccc1F)NCc1ccc2c(c1)OCO2 (stereo not given)	-4	3	63*
O=C(NCCc1nc2ccccc2[nH]1)c1ccc(F)cc1	8	-11	23
CC1=NN(c2ccccc2)C(=O)/C1=C\C=C1/N(C)c2ccccc2C1(C)C	.	.	11
CN1CCN(c2ncnc3c2[nH]c2ccc(F)cc23)CC1	.	.	50*
COc1ccc(CCNS(=O)(=O)c2ccc3c(c2)CCN3C(=O)C2CC2)cc1OC	-2	0	22
SMILES	PTPN22 inh 2	PTPN22 act	Measles CPE
CC1(C)CC(=O)C(C=NCCN2CCNC2=O)=C(O)C1	.	.	35*
CCN(CC)S(=O)(=O)c1ccc(C(=O)Nc2ncn(Cc3ccccc3)n2)cc1	-2	0	17
C1CCCC(N2CCNCC2)CC1	3	-4	3
Cc1ccc(NC(=O)CNc2cccc(C)c2C)c(C)c1	9	-12	10
CCn1ncc(Br)c1C(=O)N(C)C12CC3CC(CC(C3)C1)C2	2	-3	6
CCCCc1nnc(NC(=O)CC(=O)Nc2ccccc2C(=O)O)s1	-6	8	5
O=C(c1ccco1)N1CCN(C(c2ccccc2Cl)c2nnnn2CC2CCCO2)CC1 (stereo not given)	1	-2	3
COc1ccc(C(c2sc3nc(C)nn3c2O)N2CCN(Cc3ccccc3)CC2)cc1OC (stereo not given)	.	.	8
Cc1ccc(Nc2nnc(SCC(=O)Nc3cccc(S(=O)(=O)NC4=NCCCCC4)c3)s2)c(C)c1	.	.	5
O=C(c1ccco1)N(CCC(c1ccccc1)c1ccco1)Cc1ccc(F)cc1 (stereo not given)	7	-4	37*
CCOc1cc(C)nc(N2CCCC(C(=O)NCc3ccccc3F)C2)n1 (stereo not given)	-6	6	19
COc1cccc(N=c2oc3ccc(OC)cc3cc2-c2nc3ccccc3[nH]2)c1	1	1	47*
CCOc1ccc(N(CC(=O)Nc2ccc(OC)cc2)S(C)(=O)=O)cc1	5	-5	48*
CCCCCCc1cc2cc(-c3nnc(-c4ccccc4O)o3)c(=O)oc2cc1O	.	.	2
COc1ccc([C@@H]2Sc3cc(OC)ccc3N(CCN(C(C)C)C(C)C)C(=O)[C@H]2OC(C)=O)cc1	3	-2	48*
O=c1[nH]c(=O)n(CCO)c2nnn(Cc3ccccc3)c12	-19	16	30*
O=C1C(=C(O)c2ccccc2)C(=O)c2ccccc21	1	-4	13
O=C(COc1ccccc1)N1CCN(c2ccccc2)CC1	.	.	3
COc1cccc2cc(-c3nnc(SCC(=O)NCc4ccccc4)n3C)oc12	4	-1	7
O=C(ONc1ccc(N=NC(=O)c2ccccc2O)cc1)c1ccccc1	1	-3	2
CN(C)c1ccc(/C=C/c2cc[n+](C)cc2)cc1	-6	2	49*
CC(C)(C)NC(=O)c1ccc2nccnc2c1	5	-7	52*
COC(=O)c1ccc(N2C(=O)CC(N3CCC(O)(c4ccc(Br)cc4)CC3)C2=O)cc1 (stereo not given)	-12	13	6
Cc1cc(C(=O)CSc2nnc(Cc3ccccc3)o2)c(C)n1Cc1ccc2c(c1)OCO2	3	-7	1
COc1cc(/C=N/NC(=O)c2ccc(COc3ccccc3Cl)o2)cc(Br)c1O	.	.	5
SMILES	PTPN22 inh 2	PTPN22 act	Measles CPE
COc1ccc2nc(SCC(=O)Nc3ccc(S(=O)(=O)Nc4onc(C)c4C)cc3)[nH]c2c1	6	-3	20
Cc1ccccc1-n1c(SCc2csc(Nc3ccccc3)n2)nnc1-c1cccnc1	.	.	10
CCOCCCNc1nc2c(c(=O)n(C)c(=O)n2C)n1CCCc1ccccc1	-1	0	67*
Cc1cc(-c2csc(N)n2)c(C)n1CCc1ccccc1	9	-11	8
O=C(Nc1ccc(OC(F)F)c(Cl)c1)c1cccc(OC(F)F)c1	-11	6	39
CC1=CC(C)C2C(=O)N(c3ccccc3)NC(=O)C2C1 (stereo not given)	.	.	6
CCOC(=O)Cc1csc(NC(=O)c2cc(OC)cc(OC)c2)n1	1	-1	7
Cc1c(C(=O)N2CCOCC2)oc2ccc(S(=O)(=O)N3CCCCCC3)cc12	.	.	11
O=C(c1ccc(Cl)cc1)N1CCCCC(Sc2nnc(-c3ccc4c(c3)OCO4)o2)C1=O (stereo not given)	.	.	39*
C=CCNc1nc(N2CCCCC2)c(C#N)c2c1CN(Cc1ccccc1)CC2	5	-6	61*
CNC(=O)c1cc(C)c(-c2ccccc2)s1	-11	5	49*
COc1ccc(C(C)(C)C)cc1NC(=O)c1c(C)noc1C	2	-5	8
Cc1cccc(NC(=O)c2ccccc2C(=O)O)c1	2	0	23
CCOc1ccc(NC(=O)NC2CCOC(C)(C)C2)cc1 (stereo not given)	-5	4	41
CCCSc1nc(C)c(-c2csc(C(C#N)=C3CCCC3)n2)cc1C#N	26*	-27	4
CCCc1c(C)nc2ccc(OC)cc2c1SCCC(=O)O	.	.	24
CCOC(=O)c1c(C)[nH]c(C)c1C(=O)COC(=O)c1ccc(S(=O)(=O)N(CC)CC)cc1	-6	8	51*
CCc1ccc2nc(N3CCN(C)CC3)c(C#N)cc2c1	-1	-1	6
